This passage reports growth results from PubChem BioAssay (NCI).

Molecules are shown by their SMILES. About 83,000 compounds went through this panel and 20% of them were active in at least one assay; those are over-represented in the sample as a whole.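 Note: values are percent growth. 100 is the growth of untreated cells, values between 100 and 0 indicate rising inhibition; between -100 and 0 indicates cell death.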 Unmarked numbers belong to inactive results. Active and inactive are the calls of the source. Rule for the calls: active = growth percent below 10; inactive = the rest.

Among the test systems are NCI-H23 lung; NCI-H226 lung; NCI-H322M lung; HOP-62 NSCLC; NCI-H460 lung; HOP-92 NSCLC; NCI-H522 lung; A549/ATCC NSCLC; 786-0 renal; COLO 205 colon; DU-145 prostate; K-562 leukemia; MALME-3M melanoma; MDA-MB-231 breast; RXF 393 renal; SF-268 CNS; SF-295 CNS; SF-539 CNS; UACC-257 melanoma; M14 melanoma.
Holding throughout (test): NCI-60 one-dose screen, 48 h (100 = growth as untreated, 0 = no growth, -100 = all killed)
Common to all, as to settings: 10 µM unless noted

With `O=C(O)c1ccc(-n2c(=O)n(-c3cccc(C(F)(F)F)c3)c(=O)c3cc(-c4ccc(F)cc4F)ccc32)cc1`, the growth was -4.43% (active) in the assay with NCI-H23 lung; 10.4% with NCI-H226 lung; 8.23% (active) in the assay with NCI-H322M lung; 6.54% (active) in the assay with HOP-62 NSCLC; 5.81% (active) in the assay on NCI-H460 lung; -28.5% (active) with HOP-92 NSCLC. In addition, the growth in the assay on NCI-H522 lung is -7.88% (active); in the assay with A549/ATCC NSCLC it was 10%; with 786-0 renal, 22.3%; in the assay on COLO 205 colon, 65.1%; with DU-145 prostate, 25.9%; with K-562 leukemia it was 5.71% (active). In addition, the growth with MALME-3M melanoma was -12.8% (active); in the assay on MDA-MB-231 breast it was -25.8% (active); with RXF 393 renal it was -1.85% (active); with SF-268 CNS it was 22.1%; with SF-295 CNS, -12.6% (active); in the assay on SF-539 CNS it was 17.8%. Further, the growth with UACC-257 melanoma was -1.96% (active); with M14 melanoma, 18.6%.
In the case of `CCN(CC)CCOc1ccc(C(=C(C)Cc2ccc(OC)cc2)c2ccc(OCCN(CC)CC)cc2)cc1`, the growth with NCI-H23 lung was 82.6%; in the assay on NCI-H226 lung it was 81.3%; with NCI-H322M lung, 81.5%; in the assay with HOP-62 NSCLC, 62.6%; in the assay with NCI-H460 lung, 38.4%; in the assay on HOP-92 NSCLC, 19.9%. In addition, the growth was 76.8% in the assay on NCI-H522 lung; 52.6% with A549/ATCC NSCLC; 60.5% in the assay with 786-0 renal; -78.2% (active) in the assay with COLO 205 colon; 74.5% in the assay on DU-145 prostate; -4.16% (active) in the assay with K-562 leukemia. Moreover, the growth is -75.5% (active) in the assay on MALME-3M melanoma; 55.4% in the assay on MDA-MB-231 breast; 41.9% in the assay with RXF 393 renal; 70% in the assay on SF-268 CNS; 52.8% with SF-295 CNS; -45.9% (active) with SF-539 CNS. Besides, the results for the growth in the assay on UACC-257 melanoma and in the assay with M14 melanoma were 62.6% and -53.6% (active), respectively.
Turning to `C=C(C=O)[C@@H]1CC[C@]2(C(=O)O)CC[C@]3(C)C(CC[C@@H]4[C@@](C)(CCC#N)[C@H](C(=C)C=O)CC[C@]43C)[C@@H]12` (stereo not given in full), the growth in the assay with NCI-H23 lung was 17.6%; with NCI-H226 lung, -16.4% (active); in the assay on NCI-H322M lung, 98.6%; in the assay on HOP-62 NSCLC, 115%; in the assay on NCI-H460 lung, 96.7%; in the assay on HOP-92 NSCLC, 13.6%. In addition, the growth with NCI-H522 lung was 81.4%; in the assay with A549/ATCC NSCLC it was 82.7%; in the assay on 786-0 renal, 59.7%; in the assay with COLO 205 colon, 108%; in the assay with DU-145 prostate, 43.2%; in the assay with K-562 leukemia it was 4.17% (active). For the same compound, the growth in the assay with MALME-3M melanoma was 5.28% (active); in the assay on MDA-MB-231 breast, 43.8%; in the assay on RXF 393 renal, 44%; in the assay on SF-268 CNS, 64.9%; in the assay with SF-295 CNS it was 62.7%; in the assay with SF-539 CNS, 13.4%. The figures for the growth with UACC-257 melanoma and in the assay with M14 melanoma were 12.4% and 13.2%, respectively.
As for `CC[C@]12C=CCN3CC[C@]4(C(=C(C(=O)OC)C1)Nc1cc5c(cc14)[C@@H]1[C@H](O5)[C@@H](O)[C@@]4(CC)CC(C(=O)OC)=C5Nc6cc(O)ccc6[C@@]56CCN1C46)C32` (stereo not given in full), the growth with NCI-H23 lung was -40.9% (active); in the assay on NCI-H226 lung, -1.32% (active); in the assay with NCI-H322M lung, 0.163% (active); in the assay with HOP-62 NSCLC, 16.6%; with NCI-H460 lung it was 10.3%; in the assay on HOP-92 NSCLC, 35.5%. The growth was -22.8% (active) with NCI-H522 lung; 20.2% with A549/ATCC NSCLC; 6.94% (active) in the assay with 786-0 renal; -48% (active) with COLO 205 colon; 22% in the assay on DU-145 prostate; 3.36% (active) in the assay on K-562 leukemia. The growth in the assay on MALME-3M melanoma is 19.3%; with MDA-MB-231 breast, 21%; in the assay on RXF 393 renal, -40.2% (active); with SF-268 CNS it was 6.98% (active); in the assay with SF-295 CNS it was 8.14% (active); in the assay on SF-539 CNS it was 4.2% (active). Moreover, the growth with UACC-257 melanoma is 21.8%; in the assay with M14 melanoma, 15.7%.
On to `Fc1ccc(-c2cn3c(-c4c[nH]c5ccc(Br)cc45)csc3n2)cc1`, for which the growth in the assay with NCI-H23 lung is 30.4%; in the assay with NCI-H226 lung it was 59.8%; with NCI-H322M lung, 81.4%; in the assay on HOP-62 NSCLC, 34.8%; in the assay on NCI-H460 lung it was 52.9%; in the assay on HOP-92 NSCLC, 22.2%. In addition, the growth is 85.1% with NCI-H522 lung; 78.6% in the assay on A549/ATCC NSCLC; 97.2% in the assay on 786-0 renal; 76.9% in the assay with COLO 205 colon; 67.4% in the assay on DU-145 prostate; 90.3% with K-562 leukemia. The growth with MALME-3M melanoma is 51.4%; with MDA-MB-231 breast, 15.5%; in the assay with RXF 393 renal it was 79.6%; with SF-268 CNS, 50.9%; in the assay on SF-295 CNS, 64.1%; in the assay with SF-539 CNS it was 34.3%. Besides, the growth was 93.5% with UACC-257 melanoma and 67.4% in the assay with M14 melanoma.
With `Cn1c(SCC(=O)c2ccc(F)cc2)nc2ccccc2c1=O`, the growth in the assay on NCI-H23 lung was 84.5%; in the assay with NCI-H226 lung, 93%; with NCI-H322M lung, 99.8%; in the assay on HOP-62 NSCLC, 93.6%; with NCI-H460 lung it was 101%; with HOP-92 NSCLC it was 61.3%. For the same compound, the growth is 83.9% in the assay on NCI-H522 lung; 104% in the assay on A549/ATCC NSCLC; 96.8% in the assay with 786-0 renal; 123% with COLO 205 colon; 98% in the assay on DU-145 prostate; 76.4% with K-562 leukemia. Also, the growth in the assay on MALME-3M melanoma was 109%; in the assay with MDA-MB-231 breast it was 91.7%; in the assay with RXF 393 renal it was 108%; with SF-268 CNS it was 99%; with SF-295 CNS it was 97.9%; in the assay with SF-539 CNS it was 98.2%. For the same compound, the values for the growth in the assay on UACC-257 melanoma and with M14 melanoma were 107% and 95.8%, respectively.
In the case of `N#Cc1cccc(-c2cc(-c3ccc4c(c3)OCCO4)[nH]n2)c1`, the growth with NCI-H23 lung was 50%; with NCI-H226 lung it was 72.2%; in the assay with NCI-H322M lung, 54.8%; in the assay with HOP-62 NSCLC it was 43.5%; with NCI-H460 lung, 15%; with HOP-92 NSCLC, 75.5%. The growth is 23.8% with NCI-H522 lung; 47.8% with A549/ATCC NSCLC; 63.4% with 786-0 renal; 20.2% in the assay with COLO 205 colon; 34.7% in the assay on DU-145 prostate; 13.6% in the assay on K-562 leukemia. Moreover, the growth in the assay with MALME-3M melanoma is 36.1%; with MDA-MB-231 breast it was 42%; with RXF 393 renal it was 32.4%; with SF-268 CNS it was 61%; in the assay on SF-295 CNS, 27.1%; in the assay with SF-539 CNS, 25%. For the same compound, the growth is 71.1% in the assay with UACC-257 melanoma and 7.59% (active) in the assay with M14 melanoma.
With `Cn1cc(-c2cc3ncnc(Nc4ccc(NC(=O)Nc5cc(C(C)(C)C)on5)cc4)c3s2)cn1`, the growth with NCI-H23 lung is 29.4%; in the assay on NCI-H226 lung, 30.7%; in the assay on NCI-H322M lung it was 57.4%; in the assay on HOP-62 NSCLC, 62.7%; in the assay on NCI-H460 lung, 42.6%; in the assay on HOP-92 NSCLC, 22.5%. Also, the growth is 32.5% in the assay with NCI-H522 lung; 31.6% in the assay with A549/ATCC NSCLC; 3.44% (active) with 786-0 renal; 12.9% in the assay with COLO 205 colon; 47.8% in the assay on DU-145 prostate; 8.65% (active) in the assay with K-562 leukemia. In addition, the growth in the assay on MALME-3M melanoma is 17.3%; with MDA-MB-231 breast, 28%; in the assay with RXF 393 renal it was -5.22% (active); with SF-268 CNS, 45.5%; in the assay on SF-295 CNS it was -37.8% (active); in the assay with SF-539 CNS, -47.8% (active). Besides, the values for the growth in the assay with UACC-257 melanoma and with M14 melanoma were 25.3% and 11.6%, respectively.
